Measurements published in PubChem BioAssay.
The other results are listed elsewhere or left out. A number with no mark means an inactive call. Active and inactive are the calls of the source.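 The calls were made as follows, unless noted: active = mean inhibition of the triplicate above the hit cutoff set for the earlier primary screen (cut at about 25% in these data); inactive = the rest.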

biological target: Platelet-activating factor acetylhydrolase (Homo sapiens) (UniProt Q13093); experiment: pPAFAH (PLA2G7) enzyme inhibitors, confirmation, biochemical, fluorescence polarization, human (AID 463230); conditions: recombinant pPAFAH, FP-Rh probe fluorescence polarization; at 3.39 µM; hits give high values;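 also: 0% = enzyme with DMSO and 100% = wells lacking pPAFAH enzyme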
Sequence (Q13093 whole entry, looked up): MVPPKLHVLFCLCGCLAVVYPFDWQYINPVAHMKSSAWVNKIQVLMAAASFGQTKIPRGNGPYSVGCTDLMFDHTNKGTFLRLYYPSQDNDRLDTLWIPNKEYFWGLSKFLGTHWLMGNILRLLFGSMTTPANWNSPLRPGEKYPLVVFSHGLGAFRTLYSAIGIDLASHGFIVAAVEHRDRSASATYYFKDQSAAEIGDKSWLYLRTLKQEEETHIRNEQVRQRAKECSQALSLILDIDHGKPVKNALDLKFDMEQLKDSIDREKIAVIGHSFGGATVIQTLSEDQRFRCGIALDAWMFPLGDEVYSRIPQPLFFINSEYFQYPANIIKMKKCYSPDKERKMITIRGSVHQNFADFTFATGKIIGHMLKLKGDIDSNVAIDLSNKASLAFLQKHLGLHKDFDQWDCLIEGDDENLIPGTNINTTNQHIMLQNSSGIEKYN

Row | SMILES | inhibition
1 | OC(CNCC1CCCO1)Cn1c2ccc(Br)cc2c2cc(Br)ccc21 (stereo not drawn) | 37.2% (active)
2 | COC(=O)c1cc(S(=O)(=O)Nc2ccc(C)c(F)c2)c[nH]1 | 24.1%
3 | COC(=O)c1ccc(C(NC(=O)OCc2ccccc2)/C(C)=C/[C@@H](C)C(=O)NCc2ccc(OC)c(OC)c2)cc1 (stereo partly drawn) | 36% (active)
4 | Oc1c(Br)cc(/C=N/NC(=S)NCC2CCCO2)cc1Br (stereo not drawn) | 36.3% (active)
5 | COc1ccc(C(=O)NC(=S)Nc2ccccc2N2CCN(S(C)(=O)=O)CC2)cc1OC | -1.51%
6 | Oc1ccc(N=Nc2nccs2)c(O)c1 | 5.09%
7 | CCCCC(=O)Nc1ccc2c(c1)C(=O)NC2=O | 4.81%

biological target: Protein-arginine deiminase type-4 (Homo sapiens) (UniProt Q9UM07); experiment: human PAD4 inhibitors, confirmation, biochemical, fluorescence polarization (AID 488796;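 active = mean inhibition across replicates above the hit cutoff set by the earlier primary screen, cut at about 15% in these data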;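 also: inhibitors block active-site labeling by the probe so polarization falls; 0% = PAD4 with probe and DMSO and 100% = probe without PAD4 enzyme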); conditions: recombinant PAD4, RCA probe fluorescence polarization; at 6.36 µM; hits give high values
Sequence (Q9UM07 whole entry, looked up): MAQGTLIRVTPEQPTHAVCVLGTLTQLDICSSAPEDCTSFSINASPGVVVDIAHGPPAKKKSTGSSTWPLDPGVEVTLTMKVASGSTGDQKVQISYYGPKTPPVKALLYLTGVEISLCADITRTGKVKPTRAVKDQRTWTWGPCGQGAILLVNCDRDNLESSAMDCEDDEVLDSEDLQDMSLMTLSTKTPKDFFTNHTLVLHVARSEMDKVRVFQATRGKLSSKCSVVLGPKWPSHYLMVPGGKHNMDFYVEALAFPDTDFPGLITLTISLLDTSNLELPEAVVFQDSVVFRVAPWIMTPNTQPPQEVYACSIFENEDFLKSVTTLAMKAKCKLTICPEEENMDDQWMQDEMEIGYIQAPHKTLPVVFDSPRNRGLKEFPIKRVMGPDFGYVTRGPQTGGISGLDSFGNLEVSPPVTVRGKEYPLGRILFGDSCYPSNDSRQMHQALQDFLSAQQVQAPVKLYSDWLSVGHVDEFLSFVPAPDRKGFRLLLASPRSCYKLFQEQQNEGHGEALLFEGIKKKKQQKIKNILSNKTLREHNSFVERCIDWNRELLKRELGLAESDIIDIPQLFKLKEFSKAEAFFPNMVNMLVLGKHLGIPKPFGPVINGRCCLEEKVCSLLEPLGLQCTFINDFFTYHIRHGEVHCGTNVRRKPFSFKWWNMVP

Row | SMILES | inhibition
8 | Cc1cc(C(=O)CSc2nc(N)cc(=O)[nH]2)c(C)n1CCc1ccc(Cl)cc1 | 13.4%
9 | CN(C)S(=O)(=O)c1cccc(-c2nn(-c3ccccc3)cc2/C=C2\SC(=S)N(CC(=O)O)C2=O)c1 | 2.15%
10 | COc1ccc(C(=O)Nc2nc(-c3ccc(S(=O)(=O)N4CCOCC4)cc3)cs2)cc1 | 18.9% (active)

biological target: Serine protease HTRA1 (Homo sapiens) (UniProt Q92743); experiment: HTRA1 protease inhibitors, retest, confirmation, biochemical, fluorescence polarization (AID 540248;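 active = mean inhibition over three repeats above a set limit taken from the earlier primary screen, cut at about 37% in these data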;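 also: 0% = HTRA1 with DMSO and 100% = wells lacking HTRA1; inhibitors block probe binding so polarization drops and inhibition rises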); conditions: recombinant HTRA1, FP-rhodamine activity-based probe, at 5.96 µM, hits give high values

Row | SMILES | inhibition
11 | CC(C)C1N=C2c3ccccc3N=C(SCC(=O)c3ccc(O)c(O)c3)N2C1=O (stereo not drawn) | 57% (active)
12 | N#C/C(=C\c1ccc(O)c(O)c1)C(=O)NCc1ccccc1 | 84.8% (active)
13 | Cc1ccc(/C=N/NC(=O)c2cc3ccccc3cc2O)o1 | 38.8% (active)
14 | O=C(N/N=C/c1cccnc1)c1cc2ccccc2cc1O | 13.8%

biological target: Toll-like receptor 9 (Homo sapiens) (UniProt Q9NR96); experiment: TLR9-MyD88 association inhibitors, retest, confirmation, cell-based, CHO, BLA complementation, fluorescence, triplicate (AID 540250;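 active = mean inhibition across three repeats above about 21% taken from the earlier screen, limit read from the data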;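 also: blue over green emission ratio reports constitutive TLR9 MyD88 association via BLA complementation; 0% = DMSO vehicle wells and 100% = clavulanate BLA inhibitor wells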); conditions: CCF4 FRET ratio, at 4.98 µM, hits give high values
Sequence (Q9NR96 whole entry, looked up): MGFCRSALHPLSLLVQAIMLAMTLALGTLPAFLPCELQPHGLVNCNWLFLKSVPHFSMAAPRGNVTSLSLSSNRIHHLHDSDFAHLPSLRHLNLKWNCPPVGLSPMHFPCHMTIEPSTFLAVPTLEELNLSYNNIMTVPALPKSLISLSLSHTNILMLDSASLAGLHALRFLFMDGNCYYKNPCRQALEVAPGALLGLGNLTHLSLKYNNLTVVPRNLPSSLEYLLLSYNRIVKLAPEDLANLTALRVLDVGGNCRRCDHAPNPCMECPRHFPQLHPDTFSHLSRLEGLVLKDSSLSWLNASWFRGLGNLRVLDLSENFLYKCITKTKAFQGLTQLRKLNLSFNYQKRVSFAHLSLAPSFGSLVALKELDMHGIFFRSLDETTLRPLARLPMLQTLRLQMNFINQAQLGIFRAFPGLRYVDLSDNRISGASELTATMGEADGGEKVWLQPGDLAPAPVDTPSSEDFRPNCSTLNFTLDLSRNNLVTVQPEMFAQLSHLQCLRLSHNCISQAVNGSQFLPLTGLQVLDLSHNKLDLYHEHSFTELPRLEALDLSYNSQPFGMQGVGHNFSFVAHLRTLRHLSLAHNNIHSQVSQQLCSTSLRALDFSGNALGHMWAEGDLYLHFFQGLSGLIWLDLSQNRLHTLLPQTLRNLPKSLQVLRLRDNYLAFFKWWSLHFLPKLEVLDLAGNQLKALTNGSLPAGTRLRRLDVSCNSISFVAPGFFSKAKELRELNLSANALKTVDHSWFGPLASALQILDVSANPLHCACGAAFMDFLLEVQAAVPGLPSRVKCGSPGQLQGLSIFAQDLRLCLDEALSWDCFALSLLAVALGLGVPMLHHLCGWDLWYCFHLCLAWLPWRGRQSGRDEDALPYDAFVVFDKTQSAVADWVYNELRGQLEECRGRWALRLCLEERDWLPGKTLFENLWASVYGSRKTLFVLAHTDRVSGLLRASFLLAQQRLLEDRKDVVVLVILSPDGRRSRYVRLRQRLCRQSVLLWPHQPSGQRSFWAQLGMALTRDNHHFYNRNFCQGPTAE

Row | SMILES | inhibition
15 | Nc1c(C(=O)c2cccs2)sc2nsc(SCCN3CCCCC3)c12 | 31.7% (active)
16 | COc1cc(/C=C(\C#N)c2nc3c(s2)CC(C)CC3)ccc1O (stereo not drawn) | 7.82%
17 | O=C(/C=C(O)/C=C/c1ccc(O)cc1)/C=C/c1ccc(O)cc1 | 39.7% (active)

tested on: not listed separately; experiment: beta-lactamase reporter inhibitors in CHO cells, artefact control for TLR9-MyD88 binding inhibitor project, cell-based, fluorescence (AID 540251;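 active = mean inhibition above a 50% cutoff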;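 also: counterscreen of TLR9-MyD88 hits on CMV-driven BLA in CHO-K1 cells; 0% = DMSO alone and 100% = clavulanate blocking BLA; higher means less blue over green ratio so more BLA blockade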); conditions: CHO-BLA cells, CCF4 FRET ratio, at 4.98 µM, hits give high values

Row | SMILES | inhibition
18 | Nc1c(C(=O)c2cccs2)sc2nsc(SCCN3CCCCC3)c12 | 27.5%
19 | COc1cc(/C=C(\C#N)c2nc3c(s2)CC(C)CC3)ccc1O (stereo not drawn) | 17%
20 | O=C(/C=C(O)/C=C/c1ccc(O)cc1)/C=C/c1ccc(O)cc1 | 42.9%

tested on: not listed separately; experiment: CHO cell viability loss – luminescence, single concentration, cytotoxicity control for TLR9-MyD88 binding inhibitor project (AID 588336; in the data active = inhibition above about 11%); conditions: TLR9-MyD88 CHO cells cytotoxicity, at 4.98 µM, hits give high values

Row | SMILES | inhibition
21 | Nc1c(C(=O)c2cccs2)sc2nsc(SCCN3CCCCC3)c12 | 10.9% (active)
22 | COc1cc(/C=C(\C#N)c2nc3c(s2)CC(C)CC3)ccc1O (stereo not drawn) | 0.65%
23 | O=C(/C=C(O)/C=C/c1ccc(O)cc1)/C=C/c1ccc(O)cc1 | 6.33%
